Data: the supplement of paper PMC6555819

What was measured:
Test in all cases: PBM binding z-score (relative to random genomic background probes); higher = stronger binding; sequences stand for … in GC…GCGATTGACAGCGTAGAATGAAGG
[1] = system: FXR:RXRa (NR concentration 270 nM, RXRa partner concentration 90 nM)
Summary of the method: (§1)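 On custom Agilent 4×180K arrays, double-stranded probes with 34-nt variable regions carried direct-repeat seeds, single-nucleotide variants, half-site ablations or random human genomic background. Ligand-free nuclear receptor dimers were applied for 1 h, and binding was read with antibodies against each partner (one per run). Binding z-scores come from regression-normalized fluorescence, with the random background probes as reference.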

[2] = system: LXRa:RXRa (NR concentration 270 nM, RXRa partner concentration 90 nM)
Summary of the method: as §1

[3] = system: LXRa homodimer (NR concentration 270 nM)
Summary of the method: as §1

[4] = system: LXRb:RXRa (NR concentration 270 nM, RXRa partner concentration 90 nM)
Summary of the method: as §1

[5] = system: LXRb homodimer (NR concentration 270 nM)
Summary of the method: as §1

[6] = system: PPARa:RXRa (NR concentration 270 nM, RXRa partner concentration 90 nM)
Summary of the method: as §1

[7] = system: PPARg:RXRa (NR concentration 180 nM, RXRa partner concentration 90 nM)
Summary of the method: as §1

[8] = system: PPARg:RXRa 270nM:90nM, anti-RXR (NR concentration 270 nM, RXRa partner concentration 90 nM)
Summary of the method: as §1

[9] = system: PPARg:RXRa 30nM:10nM, anti-RXR (NR concentration 30 nM, RXRa partner concentration 10 nM)
Summary of the method: as §1

[10] = system: PPARg:RXRa 90nM:30nM, anti-RXR (NR concentration 90 nM, RXRa partner concentration 30 nM)
Summary of the method: as §1

Sequence	PBM binding z-score [1]	PBM binding z-score [2]	PBM binding z-score [3]	PBM binding z-score [4]	PBM binding z-score [5]	PBM binding z-score [6]	PBM binding z-score [7]	PBM binding z-score [8]	PBM binding z-score [9]	PBM binding z-score [10]
CAAACTAGGTCAAGAGGTCAAAGCCCGCTTCCCG	7.07	6.28	5.68	5.4	1.5	6.76	10.1	8.55	7.71	8.87
CCTACTGGGCCATTCAGATGTCATTGATCATATG	-0.368	-0.638	-0.391	-0.292	-0.418	0.25	0.6	0.494	0.00113	0.0703
GGAACGAGGGCCAGTTGATAGCAGAGTTTGATGG	-0.532	-0.8	-0.645	-1.21	-0.96	-0.53	0.258	-0.67	-0.491	-0.758
AGAATGAGGTTATACGTGGATCAGGGAAGAAAGT	2.49	2.03	0.117	1.91	0.299	3.25	1.82	2.19	0.672	1.49
AGAATGAGGTTACCAAAGATCGGGGAAACGCTTG	1.75	4.95	-0.394	2.39	-0.29	3.28	2.29	2.42	0.813	1.48
GCGACTGGTGCAAAGCAGGTTACCATAAGGTTGG	-0.455	-0.431	-0.586	-0.35	-0.861	0.293	0.344	-0.0216	-0.591	-0.439
AGGATGAGGTTACCAAAGATCAGGGAAACGCTTG	1.74	6.04	0.206	3.17	0.353	2.93	1.55	1.76	0.744	1.12
CCTACTGGGACAAAGGTCATTGATTCCAATGCTC	5.11	5.21	4.66	4.9	1.5	6.27	11.8	10.3	12.2	11.7
TCATATAGGTAAAGGTTAAAGTCGAACGATATGA	2.25	3.83	0.888	2.89	0.157	4.34	5.57	5.57	5.06	5.73
CCGACTGGGTCAGAAAGGTTACCATACCATCCGG	1.8	1.62	-0.0382	1.61	-0.767	3.21	3.13	3.2	0.873	2.2
AATACAGGGTCACTAGGCCAGACTAGGTACGAAT	6.12	5.24	0.88	3.8	0.693	5.84	7.65	6.41	3.21	5.35
GATACAGGGTCAGCTAGAGGCAAGAGTATGGAAA	4.32	2.35	-0.297	2.33	-0.0863	4.69	3.78	3.19	0.625	1.71
TCTTGTTGGTCACGGAGGTCACACACGACGGGTA	3.76	3.86	3.29	3.62	2.2	4.14	3.58	4.44	3.5	4.07
CCTATTAGTTGACCAGAAGGGCAACCGAAGCTCG	0.545	0.559	0.36	0.332	0.735	0.431	0.395	0.467	-0.116	0.177
CCTTACGGGTCACGAGGTTATAACACGACGAGCG	6.57	4.63	0.527	4.2	-0.0357	6.03	7.47	6.56	3.19	5.53
CCTGCTAGGTCATGGTCAGCAAATCTACAGTATG	3.65	2.33	0.105	1.71	-0.273	3.53	2.37	2.74	0.551	1.8
CAAACTAGGTCATGAAAGGTCAAAGTCGAATGAC	7.56	8.15	8.41	7.23	2.86	6.78	9.71	8.12	6.46	8.38
ATCTCTAGGTACAGATAGTTCAGTGAATGCAAAT	0.079	0.141	0.396	0.242	0.548	0.12	0.349	0.108	0.29	0.33
